# Data published in the supplement of paper PMC10681739.
# How the values were obtained:
# [1] = target: T1, ETS1 (UniProt P14921); test: ETS1 binding intensity (PBM fluorescence), ETS1 alone (arbitrary fluorescence units); higher = stronger binding; details: ETS1 concentration 1 nM; RUNX1 concentration 0 nM
# T1 sequence: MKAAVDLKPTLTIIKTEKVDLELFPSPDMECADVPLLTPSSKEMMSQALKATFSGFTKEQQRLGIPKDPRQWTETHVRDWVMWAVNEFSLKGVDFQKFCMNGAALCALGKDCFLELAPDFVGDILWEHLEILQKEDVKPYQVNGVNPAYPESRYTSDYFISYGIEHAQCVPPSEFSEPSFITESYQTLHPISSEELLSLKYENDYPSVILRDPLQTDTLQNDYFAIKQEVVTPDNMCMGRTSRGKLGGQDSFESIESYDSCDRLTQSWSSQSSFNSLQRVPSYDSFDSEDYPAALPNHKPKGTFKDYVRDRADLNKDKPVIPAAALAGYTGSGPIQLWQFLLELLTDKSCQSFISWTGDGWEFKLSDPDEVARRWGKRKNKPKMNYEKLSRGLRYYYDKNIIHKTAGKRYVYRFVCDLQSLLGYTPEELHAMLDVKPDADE
# [2] = target: RUNX1 (UniProt Q01196); test: RUNX1 binding intensity (PBM fluorescence), RUNX1 alone (arbitrary fluorescence units); higher = stronger binding; details: RUNX1 concentration 2 nM; ETS1 concentration 0 nM
# RUNX1, sequence (Q01196 whole entry): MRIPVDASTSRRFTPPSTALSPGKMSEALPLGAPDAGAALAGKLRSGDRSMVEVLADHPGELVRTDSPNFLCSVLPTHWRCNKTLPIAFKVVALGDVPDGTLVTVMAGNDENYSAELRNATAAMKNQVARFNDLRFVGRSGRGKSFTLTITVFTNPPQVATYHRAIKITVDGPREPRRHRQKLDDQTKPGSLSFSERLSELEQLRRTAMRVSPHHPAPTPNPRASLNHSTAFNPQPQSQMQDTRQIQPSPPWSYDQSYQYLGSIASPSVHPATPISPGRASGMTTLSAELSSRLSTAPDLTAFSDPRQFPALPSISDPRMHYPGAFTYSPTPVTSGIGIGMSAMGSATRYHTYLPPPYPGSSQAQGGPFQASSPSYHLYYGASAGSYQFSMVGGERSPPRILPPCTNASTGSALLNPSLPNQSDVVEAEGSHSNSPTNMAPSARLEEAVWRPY
# Protocol: (§1)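 Cooperative gcPBM on 36-bp genomic probes with neighbouring ETS1 and RUNX1 sites. Recombinant human RUNX1 (2 nM) was incubated alone or with ETS1 (25 nM) and detected with anti-RUNX1 antibody plus Alexa488 secondary. Values are medians over 4 replicate spots; the RUNX1+ETS1 data were normalised to the RUNX1-only data. The probes sit in constant array flanks that are not printed.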
# [3] = target: RUNX1 (UniProt Q01196); test: RUNX1 binding intensity (PBM fluorescence) in presence of ETS1, normalised to RUNX1-only experiment (arbitrary fluorescence units); higher = stronger binding; details: RUNX1 concentration 2 nM; ETS1 concentration 25 nM
# Protocol: as §1
# 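Throughout, for RUNX1 binding intensity (PBM fluorescence) in presence of ETS1, normalised to RUNX1-only experiment: Full-length recombinant human ETS1 or RUNX1 bound to double-stranded 36-bp genomic probes on microarrays, detected by protein-specific primary antibody and Alexa488 secondary, spot fluorescence as median of four replicate spots.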
# 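Throughout, for RUNX1 binding intensity (PBM fluorescence), RUNX1 alone: Full-length recombinant human RUNX1 bound to double-stranded 36-bp genomic probes on a high-density microarray, scored as Alexa488 fluorescence per spot via anti-RUNX1 antibody, median of four replicate spots.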
Sequence,ETS1 binding intensity [1],RUNX1 binding intensity [2],RUNX1 binding intensity [3]
CCTTGCAGCAACGGATGTGGGTTTTTTTTTTTCTTT,4030,1120,10500
TGGGCAGGAAGTGGTATCTGATTGTGGTTTTGATTT,3960,1360,8180
TACGTCACTTCCGGGCCGCCGTCCTGCGGGCAAGGG,2570,799,2270
ATAGTCTCTTCCTGTGTTGCAAACCACAGGTCCACC,743,1050,2300
TGAAGTACTAGTCAAGGATGTGGTTTTACATAGCAG,586,923,1340
CGGCAGGCAAGCAGGAAACCGCGAGTGGAGAAAGGG,1960,1010,1860
AGCTAGGACAGGATGTGAAAACCACACTGACAAAGT,2620,919,3510
GCAGAGTTTACAACAGGATGTGGTTATTGGCGCTGC,8870,777,4380
CTGAGCCGGATGTTACTGGTTAGTGGTTTTCTTTAT,3290,917,1560
AATCCCGGAAACGCGGATTCAGCGGAGCGCGGTGAC,1280,735,1260
AAAAGGCACCAGGAAATGACAGCACCGCAGCACGCC,1290,717,871
GTGCTAAGTGAGGAAGTGCAGTTTACCGCACGGTGG,839,675,935
GGCCGACGGGAAGTGTAGTCCGGCCTGCGGTCCGGG,801,704,1050
AGCAGGTATACCACTTCCTGTGGTTATCATTTGAGG,2330,966,6540
TATCTCCTATCTCCAGGAAGTGGTTAGCCCTAGGAG,3210,811,1870
GCTGATAGAACAGGATGTGGTAAAGAAGCAGGCCAA,5330,824,7890
GCAACAGGAAGGACCAAGTCCCCTCCCGCAATTTTA,627,888,1020
AATCTGAAACAGGAAATAAGTCTGTGGTTGTGTGTT,7070,833,1540
TCGCACCGGAACCCCTTGGCGGATTATGTGGGTTCC,659,782,862
CTGCCCAGCCACTTCCTGCCCAACCACAGACTGACA,2210,1420,6000
GAGAAACAGGAAGAGGGGTGGTGGTTACGGAACACG,2290,807,1340
